hcDAF12 agonist = activators of H. contortus DAF-12 nuclear receptor; AID 652067; 370,000 compounds, 1.4% hits; HEK293 hcDAF-12 lit1-tk-luc reporter, luminescence; 0% DMSO, 100% Δ7-dafachronic acid; activation, % at 6.8 µM;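 active means activation above the mean of all tested compounds plus 3 SD, cut at about 5.5% in these data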
SMARCA2 activ = SMARCA2 function activation, primary screen. MG213 cells, MMTV-luciferase reporter, dexamethasone, overnight. activation, % at 9.1 µM. 370,000 compounds, 1% hits; in the data active means activation above about 7.8%
DAX1 inh-1 = inhibitors of human orphan nuclear receptor DAX1 (NR0B1) | P51843 | HEK293 Gal4-DAX1 luciferase reporter, luminescence | inhibition, % at 6.75 µM | 340,000 compounds, 0.99% hits | AID 504766;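 active means inhibition above the mean over all tested compounds plus 3 SD, cut at about 4.2% in these data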;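 further: inhibition shows as a rise in luminescence from relieved DAX1 repression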
Target sequence (P51843 207-470 limits assumed): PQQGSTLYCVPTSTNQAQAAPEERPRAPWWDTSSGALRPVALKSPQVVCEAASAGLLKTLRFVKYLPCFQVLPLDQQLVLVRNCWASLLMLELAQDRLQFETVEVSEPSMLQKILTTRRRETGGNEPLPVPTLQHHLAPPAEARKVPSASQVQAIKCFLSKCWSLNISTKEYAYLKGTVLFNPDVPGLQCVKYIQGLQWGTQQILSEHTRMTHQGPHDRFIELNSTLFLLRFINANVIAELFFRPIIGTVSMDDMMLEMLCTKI
hgDAF-12 ag = hgDAF-12 agonism, primary luciferase screen | HEK293 GAL4-hgDAF12 UAS-luciferase reporter, agonist luminescence; normalized to butyrate control | activation, % at 6.8 µM | 370,000 compounds, 1.8% hits | AID 687014;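 active means activation above a cutoff set at the mean of all screened compounds plus 3 SD, cut at about 10% in these data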
DAX1 inh-2 = blocks DAX1 repression of SF-1 activated StAR promoter; 370,000 compounds, 1.1% hits; HEK293T StAR-luciferase reporter, SF-1/DAX-1 repression relief; inhibition, % at 6.8 µM;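 active means inhibition above the mean over all tested compounds plus 3 SD, cut at about 3.6% in these data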;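 further: higher inhibition means more luminescence from relief of DAX-1 repression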
ssDAF12 agonist = S. stercoralis DAF-12 activation, primary screen | HEK293 ssDAF-12/GRIP1 lit1-tk-luc reporter, luminescence; % of 3 µM dafachronic acid response | activation, % at 6.8 µM | 370,000 compounds, 1% hits;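 active means activation above the mean over all tested compounds plus 3 SD, cut at about 0.9% in these data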
Each line names hits and unclear results; the compound was inactive in the other large screens. The list is not random: actives were taken first. Their share in the collection is about 4.8%.

Cc1ccccc1N1CCN(C(=O)COc2cc(=O)n(C)c3ccccc23)CC1	none (no result: DAX1 inh-1)
N/C(=N\OC(=O)Cc1ccccc1)c1ccccn1	hgDAF-12 ag 12
O=C(COC(=O)CNS(=O)(=O)c1ccc(F)c(F)c1F)NC1CC1	none
O=C(Cn1ccc([N+](=O)[O-])n1)N1CCCCC1	DAX1 inh-1 5.5
Cc1cc(Oc2nc3c(C)cccn3c(=O)c2/C=C(\C#N)S(=O)(=O)c2ccccc2)ccc1Cl	hcDAF12 agonist 6.2
COC(=O)c1c(C)c[nH]c1C	DAX1 inh-1 5.3
CCOC(=O)C1CCN(C(=O)c2ccco2)CC1	none
CCCCN1C(=O)C(O)=C(C(C)=O)C1c1ccccc1[N+](=O)[O-] (stereo unspecified)	ssDAF12 agonist 0.9
Cc1ccc([N+](=O)[O-])c2c1C(N1CC(C)OC(C)C1)C(C)(C)O2 (stereo unspecified)	ssDAF12 agonist 14.8
CCCCC(=O)Nc1cc2nn(-c3ccc(OC)cc3)nc2cc1C	none
CC(C)CNS(=O)(=O)c1ccc(CCC(=O)N2CCCC2)cc1	none
CC(C)c1nnc(NC(=O)c2sc3ccccc3c2Cl)s1	hcDAF12 agonist 5.9
COc1ccc2nc3cc(Cl)ccc3c(Nc3cc(C(C)C)c(O)cc3C)c2c1	none
COC(=O)c1cn(NC(=O)Cc2cccc(OC)c2)c(=O)c2ccccc12	DAX1 inh-1 4.2
Cc1onc(-c2ccccc2)c1C(=O)Nc1cccc(C#N)c1	hgDAF-12 ag 11
O=C(O[C@H]1CC[C@@]23CCCN2C(=O)CCC[C@H]3C1)N1CCOCC1	none (no result: SMARCA2 activ, DAX1 inh-1, DAX1 inh-2)
O=C1c2[nH]nc(-c3ccccc3)c2C(c2cccc(C(F)(F)F)c2)N1c1ccccc1 (stereo unspecified)	none (no result: DAX1 inh-1)
CCN(Cc1cccs1)c1ncnc2ccc(-c3ccc4c(c3)OCO4)cc12	none (no result: SMARCA2 activ, DAX1 inh-1, DAX1 inh-2)
Cc1ccc(NC(=O)c2ccc3nc[nH]c3c2)c(O)c1	hcDAF12 agonist 6.2, hgDAF-12 ag 11
O=C1CCC[C@@H]2Cc3nc4cc5c(cc4cc3[C@@H]3CCN1[C@H]23)OCO5	DAX1 inh-1 6.1
COc1ccc(C)c(NC(=O)[C@@H]2CCCN2S(=O)(=O)c2cccc3cccnc23)c1	none (no result: SMARCA2 activ, DAX1 inh-1, DAX1 inh-2)
CCOC(=O)C/C(C)=N\Nc1nc(-c2ccccc2)cs1	ssDAF12 agonist 1.7
CCOc1ccc(CCNC(=O)COC(=O)Cc2c[nH]c3ccccc23)cc1OCC	ssDAF12 agonist 1.3
CCN(CC)C(=N)/C(C#N)=N/Nc1ccc(C)cc1	DAX1 inh-1 7.1
Cc1cc(C)n2ncc(C(=O)NCc3ccc(Cl)cc3)c2n1	none
CCOc1ccc(C(=O)N/N=C/c2ccccc2[N+](=O)[O-])cc1	hgDAF-12 ag 10
COc1ccc(OCc2cc(C(=O)N3CCCCCC3)no2)c(Cl)c1	DAX1 inh-2 4.1
COc1ccc(C(C#N)=Cc2ccc(NC(C)=O)cc2)cc1	DAX1 inh-2 3.7
O=C(NCC1CCN(C(=O)C(=O)c2cccs2)CC1)c1ccc2ccccc2c1	none (no result: DAX1 inh-1)
CCCCOc1ccc(C(=O)Nc2ccc3c(c2)OCO3)cc1	none
O=C(Nc1ccc(Br)cc1)OC1CC2CC1[C@H]1CCCCN1[C@H]2Cc1ccccc1 (stereo partly specified)	none (no result: DAX1 inh-1)
CCCCCCCCN1C(=O)[C@@H](CC(=O)NCCCOCCCC)C[C@@]2(C(=O)OC)C1=C[C@H](C(C)C)O[C@@H]2C1CC1	none (no result: DAX1 inh-1)
CC(=O)C1=C(O)C(=O)N(CCc2c[nH]c3ccccc23)C1c1ccc(O)cc1 (stereo unspecified)	DAX1 inh-1 4.4
O=C(/C=C/c1cccs1)Nc1ccc(N2CCOCC2)c(S(=O)(=O)Nc2cc(Cl)ccc2Cl)c1	hcDAF12 agonist 5.7
COc1ccc(/C=C2/C(=O)N(c3nc4ccccc4s3)N=C2CSc2ccc(Cl)cc2)cc1	hcDAF12 agonist 5.6
Cc1ccc2cc(C=O)c(N3CCOCC3)nc2c1C	none
CC(=O)Nc1cccc(C)c1	none
COc1cccc(NC(=O)c2ccc3nc(C)sc3c2)c1	hcDAF12 agonist 5.8, DAX1 inh-1 5.5
O=C(Nc1nc(-c2ccc3c(c2)OCO3)cs1)C1CC1	hgDAF-12 ag 11
COc1ccccc1C(=O)COC(=O)c1cc(=O)[nH]c2ccccc12	none
N#CCCn1c(=S)[nH]c2ccccc21	none
O=C(Nc1nc(-c2ccccc2)ns1)c1ccncc1	DAX1 inh-1 8.4
CC(C)(C)c1ccc(-c2nnc(SCC(=O)Nc3ccc(Oc4ccccc4)cc3)n2Cc2ccco2)cc1	none (no result: DAX1 inh-1)
Cc1c2ccncc2cc2c1[nH]c1ccccc12	hgDAF-12 ag 10.9
COc1ccc(NC(=O)CCCNS(=O)(=O)c2ccc3[nH]c(=O)oc3c2)cc1OC	none (no result: DAX1 inh-1)
COc1ccccc1Cc1c(-c2ccc(F)cc2)nc2c(C)cc(Br)cn12	none (no result: DAX1 inh-1)
Cc1ccc(C(=O)/C=C\Nc2ccc(C)c(C)c2)cc1	hgDAF-12 ag 13
Cc1ccc(CSc2nnc3c(n2)OC2(Nc4ccccc4-3)C(=O)Nc3ccc(F)cc32)cc1 (stereo unspecified)	none
COC(=O)C1=C(C)N(Cc2ccc(C(F)(F)F)cc2)C(=NCc2ccc(C(F)(F)F)cc2)NC1c1ccccc1 (stereo unspecified)	none (no result: DAX1 inh-1)
Cc1ccccc1NC(=O)CN(C)S(=O)(=O)c1ccc2c(c1)n(C)c(=O)c(=O)n2C	none
Cc1cccc(/C=N/NC(=O)c2ccc(Br)cc2)c1	hgDAF-12 ag 12
Cc1ccc(/C=C/C(=O)Nc2ccncc2)o1	none
CC1=CC(=O)C(C(C)C)=C/C1=N\OS(=O)(=O)c1ccccc1	none (no result: SMARCA2 activ, DAX1 inh-1, DAX1 inh-2)
COCC1CCCCN1C(=O)c1ccc(OC2CCN(Cc3ccccn3)CC2)cc1 (stereo unspecified)	none
O=C(Nc1ccc(F)cc1)C(c1ccccc1)N1CCN(CC(=O)N2CCCC2)CC1 (stereo unspecified)	none
Cc1ccc(C)c(NC(=S)N(C)CCO)c1	DAX1 inh-1 4.8
Cc1ccc(S(=O)(=O)N2CCCC(C(=O)Nc3c(C)n(C)n(-c4ccccc4)c3=O)C2)cc1 (stereo unspecified)	none (no result: DAX1 inh-1)
CC1CCC2(CC1)CCC2NCc1ccc(Br)cc1 (stereo unspecified)	none (no result: SMARCA2 activ, DAX1 inh-1, DAX1 inh-2)
CC(NC(=O)CCc1nnc(C2(c3ccc(Cl)cc3)CCC2)o1)C1CC1 (stereo unspecified)	DAX1 inh-1 4.4
N#CCCN(Cc1cccnc1)C(=S)NC(=O)c1ccccc1	DAX1 inh-1 4.6
